Source: PubChem BioAssay (several laboratories)
Shown are actives, neighbours in structure and some others; about 2.1% of the full set was active somewhere.
TPT1 inh: inhibitors of Candida albicans tRNA 2'-phosphotransferase TPT1 | recombinant caTPT1, FP RNA substrate dephosphorylation | inhibition, % at 5 µM | 300,000 tested, 0.81% active;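 active = inhibition above the mean of all tested compounds plus 3 SD, set per screening campaign, cut at about 24% in these data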
Myeloid diff MLP: myeloid differentiation induction; ER-HoxA9 myeloid progenitors, lysozyme-GFP differentiation, flow cytometry; calls only at 10 µM; 360,000 tested, 1% active;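 active = normalized GFP-positive differentiation at or above the plate's own cutoff, the solvent-only control mean plus 3 SD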;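 also: cells exposed to compound for four days before flow analysis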
HNF4A DNA FP: change in binding of human HNF4 alpha to DNA; P41235; HNF4a-FITC DNA binding, fluorescence polarization, 1 h; activity change, % at 10 µM; 360,000 tested, 0.3% active; in the data active = activity change above about 30%, passing the limit was not always enough
Target sequence (P41235 whole entry, looked up): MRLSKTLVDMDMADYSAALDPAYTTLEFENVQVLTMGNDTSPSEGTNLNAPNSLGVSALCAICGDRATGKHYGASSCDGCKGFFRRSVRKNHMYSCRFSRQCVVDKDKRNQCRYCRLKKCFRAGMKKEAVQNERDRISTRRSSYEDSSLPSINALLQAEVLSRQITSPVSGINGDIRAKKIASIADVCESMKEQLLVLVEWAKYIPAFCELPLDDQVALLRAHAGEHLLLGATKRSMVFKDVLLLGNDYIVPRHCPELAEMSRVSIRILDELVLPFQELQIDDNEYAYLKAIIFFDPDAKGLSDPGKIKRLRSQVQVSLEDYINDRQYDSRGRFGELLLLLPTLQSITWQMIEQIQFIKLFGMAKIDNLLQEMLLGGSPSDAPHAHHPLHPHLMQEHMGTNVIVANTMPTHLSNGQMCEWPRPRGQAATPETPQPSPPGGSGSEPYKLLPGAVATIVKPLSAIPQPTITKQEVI
Rpn11 block: inhibitors of human proteasome Rpn11; O00487; human 26S proteasome, Ub4-pepOG fluorescence polarization; 20S core pre-blocked with epoxomicin; inhibition, % at 20 µM; 360,000 tested, 0.59% active;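 active = inhibition at 20 µM, scaled to each plate's controls, above about 33%, limit read from the data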
Myeloid diff: promotes myeloid progenitor differentiation; calls only; AID 651706; ER-HoxA9 myeloid progenitors, GFP/Mac1 double-positive flow; 2,300 tested, 2% active; shares compounds with Myeloid diff MLP;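 active = share of green or green-and-red cells above 9 and 9% in run 1 or 4 and 3% in run 2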
GFP autofluor: flagged as fluorescent in myeloid differentiation counter-screen | shares compounds with Myeloid diff MLP | ER-HoxA9 myeloid progenitors, no estrogen, GFP autofluorescence flow cytometry; vehicle wells 0%, positive control 100% | fluorescence response, % (no concentration beside the values) | 2,300 tested, 7.4% active | AID 651707;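 active = over 5% cells positive for green fluorescent reporter, or over 2% positive for both it and APC stain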
Numbers stand for hits; 0 = inactive; - = not tested or not shown; + = active, no number.

SMILES	TPT1 inh	Myeloid diff MLP	HNF4A DNA FP	Rpn11 block	Myeloid diff	GFP autofluor
CCn1c(C(=O)O)c(CC(=O)Nc2cccc(C(F)(F)F)c2)c2ccccc21	0	0	0	0	-	-
CCN(CC)C(=O)CSc1nnc([C@H](CCSC)NC(=O)OC(C)(C)C)o1	0	0	0	0	-	-
CN(C)S(=O)(=O)c1cccc(NC(=O)c2cccc(S(=O)(=O)N3CCCCCC3)c2)c1	-	+	0	0	0	0
CN1C(=O)NC(c2ccccc2[N+](=O)[O-])C2=C1CC(C)(C)CC2=O (stereo not given)	0	0	0	0	-	-
CCOc1ccc(NC(=S)C(C#N)=C2N(C)c3ccccc3N2C)cc1	0	0	0	0	-	-
Cc1cc(N2CCN(C(c3ccnc4ccccc34)c3nnnn3-c3c(C)cccc3C)CC2)c2ccccc2n1 (stereo not given)	-	0	0	-	0	0
C/C(Cc1ccccc1)=N\NC(=O)CNC(=O)c1ccc(Br)cc1	0	+	0	0	0	0
COc1c(O)cnn(-c2ccccc2)c1=O	0	0	0	0	-	-
Cc1ccc(/C=C/c2nnc(-c3cccs3)o2)cc1	0	0	0	0	0	0
Cc1ccc(C(=O)ON=C2CCN(S(=O)(=O)c3ccccc3)CC2)cc1	0	0	0	0	0	0
CC(=O)Nc1cccc(-c2ccnc3c2CC(C(=O)Nc2ccc(C(C)C)cc2)O3)c1 (stereo not given)	-	0	0	0	-	-
C[C@H](O)C#Cc1cnc2c(c1)C(=O)N([C@H](C)CO)C[C@@H](C)[C@H](CN(C)C(=O)Nc1ccc(C(F)(F)F)cc1)O2	-	0	0	0	0	0
COc1ccc(CNC(=O)C2CCCN(S(=O)(=O)c3c(C)n[nH]c3C)C2)cc1 (stereo not given)	0	0	0	0	0	0
CC(C)NC(=O)C1(C)CSCC(=O)N1CCOc1ccccc1 (stereo not given)	-	0	0	-	-	-
CN(C)CCNC(=O)c1cc2sc3ccccc3c2s1	0	0	0	0	-	-
CCC1(C)NC(=O)N(CC(=O)NCC(=O)Nc2c(C)cc(C)cc2C)C1=O (stereo not given)	-	0	0	0	-	-
COC(=O)c1ccc(N2NC(=O)/C(=C/c3cc(OC)c(OC)c(OC)c3)C2=O)cc1	0	0	0	0	-	-
CCN(CC)c1ccc(N=C2C(=O)Nc3ccccc32)cc1	0	0	0	0	0	3.7
O=S(=O)(N/N=C\C=C\c1ccccc1)c1ccc(Cl)cc1	0	0	0	0	0	0
COc1ccc(-n2nnnc2C(c2ccnc3ccccc23)N2CCN(C/C=C/c3ccccc3)CC2)cc1 (stereo not given)	-	+	0	0	0	0
COc1ccc(S(=O)(=O)Nc2cc(OC)c(NC(=O)c3ccco3)cc2OC)cc1	0	0	0	0	-	-
CC(=O)N1CCCC(C)(C(=O)Nc2ccc3oc(C)nc3c2)C1 (stereo not given)	-	0	0	0	-	-
CCOc1ccccc1CN(Cc1ccco1)S(=O)(=O)c1ccc(-n2cnnn2)c(OC)c1	-	+	0	0	0	0
COC1=CC(=O)OC(c2cccc(C#N)c2)C1 (stereo not given)	-	0	0	-	-	-
CCN1CCN(Cc2cccc(Oc3ccc(Cl)cc3)c2)CC1	0	+	0	0	0	0
SMILES	TPT1 inh	Myeloid diff MLP	HNF4A DNA FP	Rpn11 block	Myeloid diff	GFP autofluor
O=C(NCc1ccc2c(c1)OCO2)C1CCN(c2ncccn2)CC1	0	0	0	0	0	0
c1ccc(Cc2nn3c(Cn4nnc5ccccc54)nnc3s2)cc1	0	0	0	0	0	0
C#CC[N+](C)(C)CCCCCCCC	0	0	0	0	0	0
O=C(NCc1cccnc1)NC1(C(F)(F)F)Oc2ccccc2O1	0	+	0	0	0	0
O=[N+]([O-])c1ccc(/C=C/c2nc3ccc([N+](=O)[O-])cc3[nH]2)cc1	0	+	0	0	0	0
O=C(Nc1nc2ccsc2c(=O)s1)c1ccc(F)cc1Cl	0	0	0	0	-	-
OC1CCNC(=S)N1c1ccccc1 (stereo not given)	0	+	0	0	0	0
CCCCOCCCNC(=O)N[C@H](C(=O)OC)C(C)C	0	+	0	0	0	0
COc1cc(OC)c(NC(=O)c2ccco2)cc1Cl	0	0	0	0	-	-
CC(=O)O[C@]1(C(C)=O)CC[C@H]2[C@@H]3C=C(Cl)C4=CC(=O)CC[C@]4(C)[C@H]3CC[C@@]21C	0	0	0	0	0	0
Oc1cc2c(cc1O)C1c3ccc(O)c(O)c3OCC1(O)C2 (stereo not given)	0	0	0	0	-	-
CN(C)S(=O)(=O)c1ccc(Cl)c(NC(=O)COC(=O)C2CSC3(C)CCC(=O)N23)c1 (stereo not given)	0	0	0	0	-	-
O=C(Nc1ccc(S(=O)(=O)Nc2cnc3ccccc3n2)cc1)c1cccc(OC(F)F)c1	0	0	0	0	-	-
O=C(CSc1nnc(CNC(=O)c2ccco2)o1)Nc1cccc(Cl)c1	0	+	0	0	0	0
O=C(CCCN1C(=O)c2ccccc2C1=O)NCCc1ccc(OC(F)F)cc1	0	0	0	0	-	-
CCCCCCCNc1cccc(C)c1	0	0	0	0	0	0
Cn1c(=O)c2c(nc(NCc3ccco3)n2C/C=C/c2ccccc2)n(C)c1=O	0	0	0	0	0	0
CC(Cc1ccccc1)N1C(=O)c2cccc([N+](=O)[O-])c2C1=O (stereo not given)	0	0	0	0	-	-
Cc1sc2ncn(CC(=O)NCc3ccccn3)c(=O)c2c1S(=O)(=O)N1CCOCC1	0	0	0	0	0	0
CCn1c(-c2ccc(F)cc2)n[nH]c1=S	0	0	0	0	0	0
O=C(Cn1cccc1C(=O)c1ccccc1)NCc1cccs1	0	0	0	0	0	0
O=C(O)CCNC(=O)/C(=C\C=C\c1ccccc1)NC(=O)c1ccccc1	0	0	0	0	0	0
O=C(NCCCn1cccn1)C1CCC(=O)N(Cc2cccc(C(F)(F)F)c2)C1 (stereo not given)	0	0	0	0	-	-
COc1ccc(C(=O)N2CCc3cc(OC)c(OC)cc3C2c2ccc(OC)c(OC)c2)cc1 (stereo not given)	0	0	0	0	0	0
CC1CCN(Cc2ccc(-c3nnn(CC(=O)Nc4ccccc4Cl)n3)cc2)CC1	0	+	0	0	0	0
SMILES	TPT1 inh	Myeloid diff MLP	HNF4A DNA FP	Rpn11 block	Myeloid diff	GFP autofluor
O=C(NC1CCN(C(=O)NCc2ccccc2)CC1)c1ccccc1	0	0	0	0	-	-
Cc1ccc(CSc2nnc(-c3cccnc3)n2N)cc1	0	0	0	0	-	-
CS(=O)(=O)ON=C1CCN(S(=O)(=O)c2ccccc2)CC1	0	0	0	0	-	-
C[C@H](O)[C@@H]1C(=O)N2CCc3ccc(-c4ccccc4)cc3[C@@H]2C[C@@H]1N(C)C(=S)Nc1ccc(F)cc1	-	0	0	0	0	87
CCOC(=O)c1cc(C(=O)OCC)c2cccc(C)n2c1=O	0	+	0	0	0	0
CN1CCN(Cc2cccc(Oc3ccc(Cl)cc3)c2)CC1	0	-	0	0	-	-
Cn1ccnc1SCC(=O)Nc1cc(C(F)(F)F)ccc1N1CCOCC1	0	0	0	0	0	0
Cn1cnnc1Sc1cc(N2CCN(S(=O)(=O)c3ccc4ccccc4c3)CC2)ccc1[N+](=O)[O-]	0	-	0	0	-	-
